# Sampled rows, rich in hits. Any-hit rate of the full collection: about 2.4%.
# AmpC nodet inh: inhibitors of E. coli AmpC beta-lactamase without detergent. actives 1.8% (n = 71,000). AmpC nitrocefin hydrolysis, absorbance 480 nm, no detergent. Potency, µM (doses to about 28.7 µM). P00811
# Target sequence (P00811 whole entry, looked up): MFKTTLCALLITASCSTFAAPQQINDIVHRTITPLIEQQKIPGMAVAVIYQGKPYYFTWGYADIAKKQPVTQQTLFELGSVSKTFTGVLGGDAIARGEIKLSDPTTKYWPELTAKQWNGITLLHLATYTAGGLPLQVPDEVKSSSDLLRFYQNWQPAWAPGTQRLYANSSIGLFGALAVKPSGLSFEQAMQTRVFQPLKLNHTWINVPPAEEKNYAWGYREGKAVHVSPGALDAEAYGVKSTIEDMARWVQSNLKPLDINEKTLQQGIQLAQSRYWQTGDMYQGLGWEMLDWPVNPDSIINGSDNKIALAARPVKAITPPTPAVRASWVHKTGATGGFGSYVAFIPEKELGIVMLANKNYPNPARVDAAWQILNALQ
#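 AmpC, 20 mM phosphate pH 7.0; 15 min cpd preinc, RT; start with nitrocefin (800 uM stock); A480 kinetic read, 20 s intervals, 4 min. No-enzyme wells = negative control.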
# SmPrx2 inh: inhibitors of Schistosoma mansoni peroxiredoxin 2; S. mansoni Prx2 activity coupled to TGR/GSH (TGR is thioredoxin glutathione reductase), NADPH fluorescence loss, qHTS; Potency, µM; actives 0.07% (n = 65,000); AID 448
#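 Activity is read as the drop in NADPH fluorescence (365/450 nm), recorded every 30 sec for 8 min after H2O2 addition. Prx2 is coupled to TGR-driven NADPH oxidation through glutathione, in phosphate buffer pH 7.4.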
# Anthrax LT inh: blocks cellular internalization of anthrax lethal toxin. Potency, µM (top dose mostly 40 µM), hits mostly inhibitors. actives 0.67% (n = 70,000). Cells, anthrax lethal toxin internalization, FRET ratio (460/530); further: nearly all actives have a fitted effect of over 50% in size
# AmpC inh det: blocks E. coli AmpC beta-lactamase in presence of detergent | actives 0.09% (n = 71,000) | Potency, µM (series often up to 28.7 µM) | purified AmpC, nitrocefin hydrolysis with detergent; active means well fitted curve in the direction sought with a large enough effect; inconclusive means small, poorly fitted or top-dose-only effect
#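 E. coli AmpC (5.3 nM) in 20 mM phosphate pH 7.0 with 0.01% Triton X-100, preincubated 15 min RT with compound; nitrocefin (2 uL of 800 uM stock) hydrolysis followed by 480 nm absorbance every 20 s over 4 min.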
# Numbers stand for hits; – = inactive; ? = inconclusive; · = no result shown; [ ] = remark or other dose. Unless noted, the call rests on the fitted dose curve.
SMILES,AmpC nodet inh,SmPrx2 inh,Anthrax LT inh,AmpC inh det
CCOc1ccc2nc(NC(=O)COC)sc2c1,–,–,–,–
CCc1cc(=O)oc2cc(C)c3c(C)coc3c12,–,–,–,–
COc1ccccc1CNC(=O)c1cc2c(=O)n(C)c3ccccc3c2n1C,3.98µM[single pt active],–,–,–
O=C(C1CC(c2ccc(F)cc2)=NO1)N1CCCCC1 (stereo not given),–,–,–,–
O=C(NCCc1c[nH]c2ccccc12)c1ccc(S(=O)(=O)NCc2ccco2)cc1,16µM,–,–,–
C[C@@H]1Oc2ccc(C(=O)C[C@@H](C(=O)O)c3ccc4c(c3)OCO4)cc2O1,–[5.75 µM],–,–[8 µM],–[5.75 µM]
O=S(=O)(c1cccc2c(I)cccc12)N1CCCNCC1,–,–,3.16µM,–
COc1cc(C(=O)O[C@@H]2CC(C)=CC[C@@]3(C)CC[C@](O)(C(C)C)[C@H]23)ccc1O,–,–,?,–
CN(CCOc1ccc(C[C@H](Nc2ccccc2C(=O)c2ccccc2)C(=O)O)cc1)c1ccccn1,–,–,?,–
Cc1ccc(Cn2ccc(NC(=O)c3cc(-c4ccc(Cl)cc4)on3)n2)cc1,–,–,–,–
CN1CCN(c2ncc3nc(-c4ccccc4)c(=O)n(CCC#N)c3n2)CC1,–,–,–,–
COc1ccc(OC)c(NC(=O)c2nnn(Cc3ccc(Br)cc3F)c2N)c1,3.2µM[single pt active],?,?,–
Cc1ccc2nc(NC(=O)CN(C)S(=O)(=O)c3ccc(Br)s3)sc2c1,–,–,5.01µM,–
C=Cc1ccccc1,–,·,–,–
CO[C@@H]1C[C@H](O[C@H]2[C@@H](C)[C@H](O[C@@H]3O[C@@H](C)C[C@@H](N(C)C)[C@@H]3OC(C)=O)[C@H](C)C[C@]3(CO3)C(=O)[C@H](C)[C@H](OC(C)=O)[C@H](C)[C@H](C)OC(=O)[C@@H]2C)O[C@H](C)[C@@H]1OC(C)=O,–,–,–[3.58 µM],–
COc1cccc(Cn2nnc(C(=O)NCc3ccccc3Cl)c2N)c1,3.98µM[single pt active],·,?,–
NCCC[C@@H](CC(=O)N[C@@H]1CCCC[C@H]1C(=O)N[C@H](CC(=O)N[C@@H](CCC(=O)O)CC(=O)O)Cc1ccccc1)NC(=O)C[C@H](CO)NC(=O)[C@@H]1CCCC[C@H]1N,–,–,–,–
O=C1CC(c2ccc(S(=O)(=O)NCc3ccccc3)cc2)CN1 (stereo not given),3.98µM[single pt active],–,–,–
COc1cccc(C(=O)Nc2cccc(-c3nnc(-c4ccccc4)o3)c2)c1,–,·,2µM,–
CCN(CC)CCNC(=O)c1ccc(CS(=O)(=O)c2ccc(Br)cc2)o1,3.16µM[single pt active],–,–,–
Cc1nnc(N2C(=O)C(O)=C(C(=O)c3ccco3)C2c2ccc(F)cc2)s1 (stereo not given),3.98µM[single pt active],–,–,–
COc1cccc(Cn2c(=O)c(-c3cc(F)cc(F)c3)nc3cnc(N(C)C)nc32)c1,–,–,?,–
COc1ccc2cc3cc(C(=O)NCCc4ccc(OC)c(OC)c4)oc3nc2c1,–,–,13µM,–
O=C(NCC1CCCO1)C1CCN(S(=O)(=O)N2CCCC2)CC1 (stereo not given),–,–,–,–
CCOC(=O)CCc1c(C)nc2cc(-c3ccccc3OC)[nH]n2c1=O,4µM[single pt active],–,–,–
SMILES,AmpC nodet inh,SmPrx2 inh,Anthrax LT inh,AmpC inh det
N#Cc1c(NC(=O)COC(=O)C2CC3C=CC2C3)oc(-c2ccccc2)c1-c1ccccc1 (stereo not given),10µM,–,?,–
CCOC(=O)N1CCC(NC(=O)c2cc3c(-c4ccc(Cl)cc4)nn(C)c3s2)CC1,4µM[single pt active],–,–,–
C/C=C/OC(=O)NC(c1cccc(C)c1)[C@@]1(C(=O)OCC)CCCC1=O (stereo not given in full),·,·,–[8 µM],·
NC(=O)c1cccc2c1C(=O)N(C1CCCCC1)C2,3.98µM[single pt active],–,–,–
CCCN(CCC)CCCNC(=O)c1cc2cc3ccc(OC)cc3nc2o1,–,–,?,–
O=C(Nc1ccc2c(c1)OCO2)C1COc2ccccc2O1 (stereo not given),–,·,–,–
CCOC(=O)N1CCN(c2c(Nc3ccc4c(c3)OCCO4)c(=O)c2=O)CC1,4µM[single pt active],–,?,–
O=C(NCCN1CCC(Cc2ccccc2)CC1)C1CCCN(S(=O)(=O)c2cnc[nH]2)C1 (stereo not given),4µM[single pt active],–,–,–
CC(=O)OC[C@@H]1O[C@@H](O/N=C2/C[C@@H](O)[C@@H](O)[C@@H]3[C@@H]4C(=O)N(Cc5ccccc5)C(=O)[C@H]4CC[C@H]23)[C@H](OC(C)=O)[C@H](OC(C)=O)[C@@H]1OC(C)=O,·,·,–[8 µM],·
O=C(O)c1ccc(C2SCC(=O)N2Cc2ccccc2)cc1 (stereo not given),–,–,–,–
CC(=O)c1cc2c(cc1NC(=O)CN1CCN(C(=O)c3ccco3)CC1)OCO2,3.98µM[single pt active],–,–,–
O=C(O)c1cc[c]([Hg][Cl])cc1,–,0.44,?,–
CCOC(=O)N1CCN(c2nc(SC)nc3sc4c(c23)CC(C)(C)OC4)CC1,?,–,?,?

# Bioassay records deposited in PubChem by National Center for Advancing Translational Sciences (NCATS).
